Reference: PMC12670160, “A drug-repurposing screen of FDA- and EMA-approved drugs identifies two NF-κB inhibitors active against eumycetoma” (Journal of Antimicrobial Chemotherapy, 2025)

System: M. mycetomatis strain mm55
Set-up: species or system Madurella mycetomatis MM55 hyphae; CellTiter-Glo 3D luminescence viability of fungal hyphae, single-point 2 uM library screen, per cent of growth control
Conditions: primary screen, metabolic activity vs growth control; 96 h, 2 µM; inhibitor
Procedure: To determine the in vitro susceptibility of M. mycetomatis to the compounds, a hyphal inoculum was prepared as described elsewhere.[19] This M. mycetomatis hyphal suspension (60 µL) was added to each of the wells in the 384-well plate, leading to a final testing concentration of 2 µM per compound. Each plate also contained a growth control (60 µL of M. mycetomatis hyphal suspension, plus 0.6 µL of DMSO) and a negative control (60 µL of culture medium, plus 0.6 µL of DMSO). Plates were then incubated for 4 days at 37°C, after which 30 µL of CellTiter-Glo 3D Cell Viability reagent was added to every well.[19] After 25 min of incubation at room temperature, the luminescence was measured with a CytoFluor Series 4000 luminometer (PerSeptive Biosystems, Framingham, MA, USA). To determine the metabolic activity, the following formula was used: where, GC is growth control and NC is negative control. The luminescence measured for the GC is considered as 100% metabolic activity. The luminescence for the NC is considered as 0% metabolic activity. […] The Oncode Drug Repurposing library was based on the drug repurposing library from the Drug Repurposing Hub of the Broad Institute and recreated by the Oncode institute.[13] The library contained 5631 drugs.[18] […]

| Compound | % viability |
| --- | --- |
| C[C@]12CC[C@@H]3c4ccc(OC(=O)N(CCCl)CCCl)cc4CC[C@H]3[C@@H]1CC[C@@H]2OP(=O)(O)O [ONC0003506, estramustine phosphatena] | 76.07% |
| C[N+]1(C)CCc2cc3c(cc2[C@H]1[C@@H]1OC(=O)c2c1ccc1c2OCO1)OCO3 [ONC0000006, bicucullinemethochloride] | 85.19% |
